The source of these data is PubChem BioAssay AID1851 (National Center for Advancing Translational Sciences (NCATS), 2009).

Structures are written as SMILES. Among all 16,000 compounds or so, about 5,800 (36%) were called active. Not shown: some 23% with an inconclusive outcome. The list shows a part of the results. Unmarked numbers belong to inactive results. Calls come from the whole dose curve; as a rule, active = well fitted curve in the direction sought with a large enough effect; inconclusive = small, poorly fitted or top-dose-only effect, or effect the other way; inactive = no such curve, though single readings can be large or run the other way.
% is set by controls: 0 for no effect and ±100 for the full control effect.

The target of the assay is Cytochrome P450 2C19 (Homo sapiens) (UniProt P33261). The assay can be described thus: Cytochrome panel assay with activity outcomes. The settings on record: recombinant CYP, pro-luciferin dealkylation, luminescence, p450-cyp2c19; series mostly up to 57.1 µM; activity, negative = inhibition: at the top concentration.
Chain of Cytochrome P450 2C19 (Homo sapiens) (P33261 whole entry, looked up): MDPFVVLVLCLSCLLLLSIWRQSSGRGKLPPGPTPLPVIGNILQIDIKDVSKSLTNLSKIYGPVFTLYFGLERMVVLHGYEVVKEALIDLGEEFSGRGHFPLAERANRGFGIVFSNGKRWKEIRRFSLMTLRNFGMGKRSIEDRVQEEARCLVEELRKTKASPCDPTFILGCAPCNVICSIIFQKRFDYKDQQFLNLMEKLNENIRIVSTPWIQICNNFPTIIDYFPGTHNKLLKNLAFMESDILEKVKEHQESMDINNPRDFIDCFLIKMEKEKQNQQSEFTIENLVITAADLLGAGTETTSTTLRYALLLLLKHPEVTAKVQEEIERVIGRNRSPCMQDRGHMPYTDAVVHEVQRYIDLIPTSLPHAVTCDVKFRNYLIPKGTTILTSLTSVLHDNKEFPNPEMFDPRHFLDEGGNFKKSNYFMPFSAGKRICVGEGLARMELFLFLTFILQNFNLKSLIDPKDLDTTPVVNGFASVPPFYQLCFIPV
What is called AC50 is the concentration at which the activity in the assay is half-maximal. `CCC(=O)Nc1ccccc1C(=O)OCC(=O)c1ccccc1`: the AC50 is 3.55 µM (active).
For the compound `O=C(c1cnccn1)N1CCC[C@@]2(CCN(c3ccccn3)C2)C1`, the “activity, negative = inhibition” value is 7.86%.
For `COc1cc(CN2CCCCC2)cc2cc(C(=O)O)c(=O)oc12`, the activity, negative = inhibition was 21% [at 11.4 µM].
In the case of `N[C@@H](Cc1c[nH]c2ccc([N+](=O)[O-])cc12)C(=O)O`, the activity, negative = inhibition was 34.9% [at 11.4 µM].
For `CC(NC(=O)c1ccccc1)c1nc2ccccc2n1Cc1ccccc1F` (stereo not given), the AC50 was 8.91 µM (active).
For the compound `Cc1ccc(C(=O)NCCCN2CCOCC2)cc1N1CCCC1=O`, the “activity, negative = inhibition” value was -14.7%.
`CC(=O)OC[C@@H]1O[C@@H](O/N=C2/C[C@@H](O)[C@@H](O)[C@@H]3[C@H]4C(=O)N(c5ccc(F)cc5F)C(=O)[C@@H]4CC[C@@H]23)[C@H](OC(C)=O)[C@H](OC(C)=O)[C@@H]1OC(C)=O`: the activity, negative = inhibition is 51.5% [at 11.4 µM].
`COc1ccc2[nH]cc(CCNc3ncnc4ccc(-c5ccoc5)cc34)c2c1`: the AC50 is 7.94 µM (active).
As for `COc1cc2nc(N3CC=[N+](C(=O)c4ccco4)CC3)nc(N)c2cc1OC`, the “activity, negative = inhibition” value is -4.4%.
As to `COc1ccc(CNC(=O)C2CC(c3ccc(OC)cc3)=NO2)cc1` (stereo not given), the “activity, negative = inhibition” value was -2.25%.
For `O=C(c1ccncc1)N1CCC2(CCN(Cc3ccncc3)CC2)CC1`, the AC50 result is “inactive”.
On to `O=C(c1cc(C(F)(F)F)cc(C(F)(F)F)c1)N1CCC[C@@]2(CCN(Cc3ccncc3)C2)C1`, for which the AC50 is 0.2 µM (active).
Take `COc1ccc(-c2nc3cnc(N4CCN(C)CC4)nc3n(CCc3ccccc3)c2=O)cc1`: the “activity, negative = inhibition” value is 1.01%.
`Cn1nc(C(=O)NC2CCCCC2)c2ccccc2c1=O`: the “activity, negative = inhibition” value was -26%.
Regarding `Cn1c(=S)c2[nH]c(SCCN3CCCC3)nc2n(C)c1=O`, the activity, negative = inhibition was 57% [at 11.4 µM].
Turning to `COc1cccc([C@@H]2Oc3ccc(OC)cc3/C(=N/O[C@@H](C)c3cc(-c4c(C)cc(C)cc4C)no3)[C@@H]2O)c1`, the AC50 is 1.58 µM (active).
Take `NC(=O)N1c2ccccc2C=Cc2ccccc21`: the activity, negative = inhibition is -26.8% [at 25.6 µM].
In the case of `FC(F)(F)c1ccc(N2CCN(c3cc(-c4ccccc4)nc4ncnn34)CC2)nc1`, the AC50 is 3.55 µM (active).
On the same count and under the same terms, in the case of `CCCCCC(=O)Nc1cccc(-c2nc3ncccc3o2)c1` it was 14.1 µM (active); in that of `O=C(COC(=O)c1cccc(S(=O)(=O)N2CCOCC2)c1)Nc1nc(-c2ccccc2Cl)cs1`, 3.98 µM (active).
As to `CCCN(CCC)CCNC(=O)C1CCCN(S(=O)(=O)c2ccc3c(c2)oc(=O)n3C)C1` (stereo not given), the “activity, negative = inhibition” value was 22.6%.
As for `CCOc1ccc(C(=O)CCC(=O)O)cc1`, the “activity, negative = inhibition” value is -28.2%.
As to `C/C(=N/NC(=O)c1cccs1)c1ccc(NC(=O)COc2ccc(Cl)cc2Cl)cc1`, the AC50 was 14.1 µM (active).
For the compound `O=C(c1cc(C(F)(F)F)cc(C(F)(F)F)c1)N1CCC2(CC1)CCN(c1ccccn1)CC2`, the “activity, negative = inhibition” value is -32.3%.
`O=C(Nc1ccc([N+](=O)[O-])cc1Cl)c1cc(Cl)ccc1O`: the “activity, negative = inhibition” value was -30.4%.
Turning to `N#Cc1cccc(-c2cc(-n3ccnc3)ncn2)c1`, the AC50 is 0.158 µM (active).
In the case of `CCN(CC)CCNC(=O)C(C)c1nn(C)c(=O)c2ccccc12` (stereo not given), the “activity, negative = inhibition” value is -28%.
Turning to `O=C(CN1CCN(S(=O)(=O)c2ccc(Cl)cc2)CC1)Nc1ccc2c(c1)OCO2`, the AC50 is 2.82 µM (active).
In the case of `O=C(c1cc(C(F)(F)F)cc(C(F)(F)F)c1)N1CCC2(CC1)CCN(c1ccncc1)CC2`, the “activity, negative = inhibition” value was -12%.
The same measure, in the same setting: in the case of `O=C=Nc1ccc(Cc2ccc(N=C=O)cc2)cc1` (tested in a mixture with another compound) it was -1.1% [at 11.4 µM].
With `CCN(CC)C(=O)CSc1nnc(-c2ccncc2)n1N`, the “activity, negative = inhibition” value was -17.2%.
For the compound `O=C(NC(=S)N(Cc1ccccc1)Cc1ccccc1)c1ccccc1F`, the AC50 is 2.24 µM (active).
For the compound `C=CCC(NCc1ccco1)c1ccc(OC)cc1` (stereo not given), the AC50 was 5.01 µM (active).
Consider `Cc1ccc(-n2c(=O)[nH]cc(C(=O)N3CCc4ccccc43)c2=O)cc1`, for which the AC50 entry was “inactive”.
As to `COc1ccc(NC(=O)CSc2nc3ccccc3cc2Cc2ccccc2)cc1`, the concentration at half-maximal activity (AC50) was 0.0282 µM (active).
On to `FC(F)(F)c1cc(-c2ccco2)nc(NCCc2ccccc2)n1`, for which the AC50 was 1.78 µM (active).
In the case of `CCC(C)NC(=O)C1CCCN(C(=O)NC2CCCCC2)C1` (stereo not given), the AC50 was 14.1 µM (active).
Consider `C[C@@H](C(=O)Nc1ccc2ccccc2c1)[C@H]1C[C@]1(C)[C@H](NC(=O)c1cnccn1)c1ccccc1`, for which the AC50 was 15.8 µM (active).
As for `CN(C)c1ncc2nc(-c3ccc(F)cc3)c(=O)n(C)c2n1`, the “activity, negative = inhibition” value is -2.46%.
Turning to `Cc1ccc(C(=O)COC(=O)c2ccccc2N2C(=O)C3C4CCC(C4)C3C2=O)cc1C` (stereo not given), the AC50 is 14.1 µM (active).
On to `COc1cccc(CNc2ccc3nc(-c4ccc(N)cc4)c(OC)n3n2)c1`, for which the “activity, negative = inhibition” value is -34.4%.
Regarding `Cc1nn(Cc2ccc([N+](=O)[O-])cc2)c(=O)n1-c1cccc(F)c1`, the AC50 was 11.2 µM (active).
For the compound `CN(C)c1ccc(-c2nc(Nc3ccncc3)c3ccccc3n2)cc1`, the AC50 is 10 µM (active).
Turning to `CNc1ccnc(-c2ccccc2CN(C)C)n1`, the “activity, negative = inhibition” value was -8.21%.
Still for that read-out and setting: in the case of `CC(=O)N1CCC2(CC1)CCN(c1ccccn1)CC2` it was -15.1%.
`CN(Cc1ccco1)c1ncnc2ccc(-c3ccc4c(c3)OCO4)cc12`: the AC50 was 0.631 µM (active).
`c1cncc(-c2nccc(NCc3cccs3)n2)c1`: the AC50 was 7.94 µM (active).
Regarding `CN1CCc2c(c3ccccc3n2C)C1`, the “activity, negative = inhibition” value is 1.73%.
On to `CC(C)N(CC(=O)O)CC(=O)O`, for which the “activity, negative = inhibition” value is -17.1% [at 11.4 µM].
Take `O=C(NCCCN1CCOCC1)c1cc2c(s1)CSC2`: the “activity, negative = inhibition” value is -22.2%.
Regarding `CC(C)(C)OC(=O)NCCc1nnc(SCC(=O)Nc2cccc(Cl)c2)o1`, the AC50 is 3.98 µM (active).
On to `CCOC(=O)C1CCN(C(=O)c2ccccc2NC(C)=O)CC1`, for which the “activity, negative = inhibition” value is -27.7%.
As for `O=C(O)CCC(=O)N1CCOc2ccc(Cl)cc21`, the “activity, negative = inhibition” value was -15.9%.
Regarding `Cc1ccc2c(c1)N(CC(=O)NC1CCCc3ccccc31)C(=O)CO2` (stereo not given), the AC50 was 2.51 µM (active).
On the same count and under the same terms, to `Cc1ccc2nc(SCc3nnc(-c4ccccc4[N+](=O)[O-])o3)c(C#N)cc2c1` belongs 0.794 µM (active).
For the compound `COc1ccc(-n2nc3cc(C)c(NC(=S)NC(=O)c4ccccc4C)cc3n2)cc1`, the “activity, negative = inhibition” value was -29.5%.
`O=C(O)c1ccc(Oc2nc3ccccc3s2)cc1`: the AC50 was 3.98 µM (active).
Take `O=C(C[N+]1(c2ccccc2)CCOCC1)c1ccccc1`: the activity, negative = inhibition was -17.3% [at 11.4 µM].
For the compound `COc1ccc(-n2c(=O)c(-c3cccs3)nc3cnc(N4CCNCC4)nc32)cc1`, the “activity, negative = inhibition” value was -27.6%.
Turning to `CCOc1cc(/C=N/NC(=O)CNc2cccc(C)c2)ccc1OC(=O)c1ccccc1`, the half-maximal activity concentration (AC50) is 10 µM (active).
`Cc1ccccc1OCC(=O)NC(=S)Nc1ccc(N2CCOCC2)c(Cl)c1`: the “activity, negative = inhibition” value was -29.7%.
Regarding `COc1ccc(-n2c(C)nn(C)c2=O)cc1`, the “activity, negative = inhibition” value was 14.2%.
As for `COc1cccc(Nc2ncc3nc(-c4cccs4)c(=O)n(CCC#N)c3n2)c1`, the “activity, negative = inhibition” value was 8.8%.
`O=C(CN1CCN(c2ccc(Cl)cc2)CC1)Nc1ccc(F)c(F)c1`: the AC50 is 7.94 µM (active).
As to `CN(C)CCNC(=O)c1cc(Br)ccc1Cl`, the “activity, negative = inhibition” value was -28.6%.
`COC(=O)N1CCC2(CCN(Cc3ccccc3OC)CC2)CC1`: the “activity, negative = inhibition” value was -39%.
On to `Oc1ccc(Cc2nccc3cc(O)c(O)cc23)cc1O`, for which the activity, negative = inhibition was -17.6% [at 11.4 µM].
In the case of `CCOC(=O)c1[nH]c(C)c(/C(O)=C2\C(=O)C(=O)N(CCN3CCOCC3)C2c2cccs2)c1C` (stereo not given), the AC50 is 8.91 µM (active).
For `CC(=O)Nc1ccc(Nc2ncnc3c2cnn3-c2ccccc2)cc1`, the AC50 is 2.82 µM (active).
Regarding `CC(=O)NCCNc1ncnc2ccc(-c3c(C)noc3C)cc12`, the “activity, negative = inhibition” value is -43.7%.
With `CCN(CC)CCN1C(=O)C(=O)/C(=C(/O)c2ccc(OC)cc2)C1c1cccs1` (stereo not given), the AC50 was 14.1 µM (active).
Still for that read-out and setting: in the case of `Nc1c(-c2cccs2)cnn1-c1nc(-c2ccc(F)cc2)cs1` it was “inactive”.
For `Cc1cc(NC(=O)COc2ccc(Cl)cc2Cl)n(-c2ccccc2)n1`, the AC50 is 1.12 µM (active).
As for `Cc1[nH]c2ccccc2c1-c1cc(-c2cc(-c3c(C)[nH]c4ccccc34)on2)no1`, the activity, negative = inhibition is 0.833% [at 11.4 µM].
Consider `COC(=O)c1ccc(OCC2c3cc(OC)c(OC)cc3CCN2C(=O)C2CC2)cc1` (stereo not given), for which the AC50 is 2.51 µM (active).
Regarding `N#Cc1c(-c2ccccc2)ccnc1Oc1ccccc1`, the AC50 was 1.58 µM (active).
Consider `Cc1nn2c3c(cnc2c1-c1ccccc1)C(=O)CC(c1ccccc1)C3` (stereo not given), for which the AC50 was 7.08 µM (active).
On the same count and under the same terms, to `Cc1c(Cl)cccc1NC(=O)CN1CCC(C(O)(c2ccccc2)c2ccccc2)CC1` belongs 11.2 µM (active).
For the compound `CCCNS(=O)(=O)c1ccc(OCC(=O)OC)cc1`, the AC50 was 10 µM (active).
Turning to `CCN(CC)N=Nc1[nH]nc2nc(C)cc(C)c12`, the “activity, negative = inhibition” value is -25.4%.
Consider `COCCn1c(=O)c(-c2cc(F)cc(F)c2)nc2cnc(Oc3cccc(Cl)c3)nc21`, for which the “activity, negative = inhibition” value was -3.94%.
As to `O=C(COc1cccc(NC(=O)c2cccc([N+](=O)[O-])c2)c1)c1ccc(Br)cc1`, the AC50 is 1.26 µM (active).
As to `Cc1ccc(Cc2cnc(NC(=O)c3cccs3)s2)cc1`, the AC50 is 8.91 µM (active).
The same measure, in the same setting: to `CCOc1cc(/C=N/n2cnnc2)c(Br)cc1O` belongs 10 µM (active); to `CCCCSc1nc(C)cc(NC(=S)Nc2ccc(OC)cc2)n1`, 2.51 µM (active).
On the same count and under the same terms, to `Nc1nc(SCCc2ccccc2)c2[nH]cnc2n1` belongs 0.631 µM (active).
Take `O=c1cnc2cnc(Oc3ccccc3)nc2n1Cc1cccs1`: the AC50 is 1.26 µM (active).
For the compound `OC(CCCN1CCCCC1)(c1ccccc1)c1ccccc1`, the AC50 entry is “inactive”.
As to `COC(=O)[C@H](C)NC(=O)C/C=C\[C@@H](C)[C@H]1C=C[C@H](O)[C@@H](CO)O1`, the activity, negative = inhibition is -2.78% [at 11.4 µM].
As for `CNc1nc(-c2cccc(C#N)c2)nc2ccccc12`, the AC50 was 7.94 µM (active).
As for `COC(=O)C1CSC(C(=O)OC)N1C(=O)Nc1c(C)cccc1C` (stereo not given), the AC50 was 7.94 µM (active).
Take `C/C(=N\Nc1ccc([N+](=O)[O-])cc1)c1cccc(N)c1`: the AC50 is 1.26 µM (active).
For the compound `Cc1cc(C)n(CCCNCC(O)c2ccccc2)n1` (stereo not given), the “activity, negative = inhibition” value is -21.8%.
`O=C(O)[C@@H](O)Cc1ccccn1`: the activity, negative = inhibition is 14.4% [at 11.4 µM].
Take `O=C1Nc2ccccc2/C1=N/c1sc2c(c1C(=O)NCCc1ccccc1)CCCC2`: the AC50 was 2.51 µM (active).
In the case of `COc1ccc(CCNc2nc(-c3cccnc3)cs2)cc1OC`, the AC50 was 1.41 µM (active).
For the compound `O=C(NCC1CCCO1)C1c2ccccc2C(=O)N1Cc1ccc2c(c1)OCO2` (stereo not given), the “activity, negative = inhibition” value is -28%.
Turning to `CCOc1cc(/C=C2/NC(=O)N(CC(=O)Nc3cccc(C)c3)C2=O)ccc1OC`, the “activity, negative = inhibition” value was 27.2%.
On to `Cc1cc2cccc(C)c2nc1SCC(=O)N(C)c1nc(-c2ccccc2)cs1`, for which the “activity, negative = inhibition” value is -27.1%.
`CN[C@]1(C)[C@H]2CC[C@@H](C2)C1(C)C`: the activity, negative = inhibition is -24% [at 25.6 µM].
